Measurements from PubChem BioAssay (NCI).
This is part of a sample that, as a whole, favours compounds with a hit. Of some 79,000 tested, about 15% had one in any assay. Rule as the data show it: active = growth inhibition above about 70%; inactive = the rest.

Tests used:
[1] = NCI Yeast Anticancer Drug Screen. Data for the rad50 strain (AID 155);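 also: 0% = growth of vehicle-only cultures of the same strain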; settings: S. cerevisiae rad50 strain growth inhibition; at 50.0 µM; stronger effect = higher value
Method in brief: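 Readout: growth inhibition relative to vehicle-treated cultures. Compound exposure was carried out in a genetically defined yeast strain deficient in DNA damage repair.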

[2] = NCI Yeast Anticancer Drug Screen. Data for the mec2-1 strain (AID 157); settings: S. cerevisiae mec2-1 strain, at 50.0 µM, stronger effect = higher value
Method in brief: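 Each compound was tested on mec2-1 yeast, a strain altered in DNA damage repair or cell cycle control. Growth inhibition is reported relative to vehicle.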

[3] = NCI Yeast Anticancer Drug Screen. Data for the sgs1 mgt1 strain (AID 161);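 also: 0% = growth of cultures given vehicle only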; settings: S. cerevisiae sgs1 mgt1 strain, at 50.0 µM, stronger effect = higher value
Method in brief: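 Genetically altered yeast, compound exposure, growth inhibition relative to vehicle.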

[4] = NCI Yeast Anticancer Drug Screen. Data for the cln2 rad14 strain (AID 165);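 also: 0% = growth equal to vehicle treated cultures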; settings: S. cerevisiae cln2 rad14 strain, at 50.0 µM, stronger effect = higher value
Method in brief: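 Test compounds were added to cln2 rad14 yeast cultures; inhibition of growth was then determined by comparison with vehicle treatment.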

[5] = NCI Yeast Anticancer Drug Screen. Data for the bub3 strain (AID 167); settings: S. cerevisiae bub3 mutant strain, at 50.0 µM, stronger effect = higher value
Method in brief: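 Readout: yeast growth inhibition, expressed relative to vehicle-only wells. The test organism is a mutant strain from a panel with lesions in DNA repair or checkpoint genes.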

[6] = NCI Yeast Anticancer Drug Screen. Data for the mlh1 rad18 strain (AID 175); settings: S. cerevisiae mlh1 rad18 strain growth inhibition; at 50.0 µM; stronger effect = higher value
Method in brief: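 Inhibition values reflect reduced growth of mutant yeast versus vehicle-treated controls following compound exposure; the mutations affect DNA damage repair.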

Measured: growth inhibition

COc1cccc(OC)c1/C=C1\N=C(c2ccccc2)OC1=O
inactive: [1] -1.4% | [2] -1.4% | [3] 2.55% | [4] -56.9% | [5] 5.55% | [6] -9.25%

O=c1[nH]c2nc(Cl)nc(Cl)c2[nH]1
inactive: [1] 28.4% | [2] 5.55% | [3] 11.4% | [4] 12.1% | [5] 8.3% | [6] 45%

N#Cc1cccc(N2C(=O)c3ccc(C(=O)c4ccc5c(c4)C(=O)N(c4cccc(C#N)c4)C5=O)cc3C2=O)c1
inactive: [1] -25.9% | [2] -16.3% | [3] -49.5% | [4] 23.8% | [5] -0.7% | [6] -12.3%

O=C1C=C(c2ccccc2)CSC1
inactive: [1] 3.7% | [2] -10.1% | [3] -9.45% | [4] -79.3% | [5] -8.75% | [6] -4.85%

Cc1ccc2nc(-c3ccc(Cl)cc3Cl)oc(=O)c2c1
inactive: [1] -9.35% | [2] 3.8% | [3] 20.4% | [4] -12.8% | [5] 20.6% | [6] -7.15%

NNC(=O)C1CC1
inactive: [1] 0.5% | [2] -25.9% | [3] -5.65% | [4] 2.8% | [5] -14.1% | [6] -4.55%

CC(C)CCN(C=O)c1ccccc1
inactive: [1] 1.7% | [2] 0.7% | [3] 8.05% | [4] 5.5% | [5] -9.5% | [6] 2.15%

OC(c1ccccc1)C1CC2C=CC1C2 (configuration not stated)
inactive: [1] 10.4% | [2] 3.9% | [3] 3.75% | [4] 3.05% | [5] -2.05% | [6] 2.6%

O=[N+]([O-])c1cn(CCNc2c3ccccc3nc3ccccc23)cn1
inactive: [1] 17.4% | [2] -5.35% | [3] 20.4% | [4] 10.6% | [5] -3.85% | [6] 16.8%

CSc1nc(=O)[nH]c2c1[nH]c(=O)n2-c1ccccc1
inactive: [1] 1.2% | [2] 5.85% | [3] -6.35% | [4] -15.7% | [5] 8.3% | [6] -9.05%

CC(COc1ccccc1)N(CCCl)Cc1ccccc1 (configuration not stated)
inactive: [1] 2.7% | [2] 10.8% | [3] -1.4% | [4] -43.3% | [5] 38% | [6] 1.8%

O=c1[nH]c2nc3ccccc3c(=O)n2/c1=C/c1cccs1
inactive: [1] 28.9% | [2] 2.2% | [3] 4.4% | [4] 20.6% | [5] 14.3% | [6] -15.8%

CC(=O)O[C@H]1CC[C@]2(C)C3CC[C@]4(C)C([C@H](C)CCCC(C)C)CCC4[C@]3(/C=N/O)n3c(=O)n(-c4ccccc4)c(=O)n3[C@]2(/C=N\O)C1 (some centres not stated)
inactive: [1] 28% | [2] 35.2% | [3] 28.8% | [4] 9.7% | [5] 38.9% | [6] 45.4%

CC(NC(CC12CC3CC(CC(C3)C1)C2)C(N)=O)c1ccccc1 (configuration not stated)
inactive: [1] -17.8% | [2] -20.8% | [3] -2.3% | [4] 14.1% | [5] 15.3% | [6] -18.4%

O=C(O)/C=C\C(=O)Nc1ccc2c(c1)-c1ccccc1C2
inactive: [1] -6.95% | [2] -16.4% | [3] -14.6% | [4] -22.4% | [5] -28.1% | [6] 2.15%

C=C(C)CC1(C)C(=O)CCC1O (configuration not stated)
inactive: [1] -13.7% | [2] -15.8% | [3] 3.9% | [4] -30.8% | [5] 6.1% | [6] 6.25%

C/C=C/C(O)CCCC (configuration not stated)
inactive: [1] -13.2% | [2] -7.15% | [3] 4.15% | [4] 2.75% | [5] -28.2% | [6] -7.2%

O=[N+]([O-])c1ccc(CCCn2cnc3c(Cl)ncnc32)c([N+](=O)[O-])c1
inactive: [1] 15% | [2] 0.95% | [3] 7.95% | [4] -1.45% | [5] 1.2% | [6] -10.6%

O=C1c2c(nc3ccccc3c2-c2ccccc2)CN1Nc1ccccn1
inactive: [1] -2.5% | [2] -4.1% | [3] 6.8% | [4] 12.8% | [5] -5.7% | [6] -33.9%

O=C(NCCCCN1CCCC1)C(c1cc2ccccc2s1)C1CCCCC1 (configuration not stated)
inactive: [1] 20.1% | [2] 9.25% | [3] 42.2% | [4] 4.25% | [5] 24.2% | [6] 33.1%

COc1ccc(C(=O)Cc2ccc3ccccc3n2)cc1
inactive: [1] -4.75% | [2] 16.7% | [3] -6.8% | [4] -24.9% | [5] -10.8% | [6] 4.45%

c1ccc2c(c1)Nc1nc3ccccc3nc1N2
inactive: [1] -40% | [2] -5.7% | [3] -33.8% | [4] 15.8% | [5] -8% | [6] 16.9%

CCOC1NC(=O)c2ccccc21 (configuration not stated)
inactive: [1] 22.1% | [2] 6.15% | [3] 5.85% | [4] 22.2% | [5] 19.1% | [6] 12.8%

O=C1NC2=NN=C(c3ccc(Br)cc3)CN2NC12c1ccccc1-c1ccccc12
inactive: [1] -21.6% | [2] -15.8% | [3] -13.8% | [4] 21.6% | [5] -14.2% | [6] 4.2%

CCOC(=O)C1S(=O)(=O)OCCOS1(=O)=O
inactive: [1] -19.2% | [2] -26.6% | [3] -7.45% | [4] 0.75% | [5] -14.8% | [6] -27.8%

COc1cc2c(cc1OC)C1CCc3ccccc3CN1CC2 (configuration not stated)
inactive: [1] 0.7% | [2] -25.5% | [3] -6.85% | [4] 8.95% | [5] -15.8% | [6] 3.15%

CC(C)[C@@H](C)[C@@]1(C)C[C@@H]1[C@@H](C)[C@H]1CC[C@@H]([C@@H]2CC=C3C[C@@H](O)CC[C@]3(C)C2=O)[C@]1(C)CCO
inactive: [1] 13.9% | [2] 9.65% | [3] 19.3% | [4] -17.9% | [5] -7.35% | [6] -3.35%

O=C(OCC1CCCO1)c1ccccc1Cl (configuration not stated)
inactive: [1] 11.8% | [2] -10.2% | [3] -0.95% | [4] -6.6% | [5] 7.2% | [6] 0%

CN1CCC(Cl)(C(=O)c2ccccc2)CC1
inactive: [1] 26.2% | [2] 4.35% | [3] 25.6% | [4] -9.5% | [5] 5% | [6] 8.25%

Cc1ccc2nnc(C)n2c1
inactive: [1] 10.7% | [2] 1.95% | [3] 1.85% | [4] 19.2% | [5] 24.9% | [6] -4.4%

O=C(O)CCC(=O)CCc1ccccc1C(=O)O
inactive: [1] 12.3% | [2] -15.8% | [3] 4.3% | [4] -38.1% | [5] -23.1% | [6] 7.85%

S=C(NCCCN1Cc2ccccc2C1)Nc1ccccc1
inactive: [1] 15.4% | [2] -4.1% | [3] 3.15% | [4] -16.1% | [5] 4.85% | [6] -10.6%

CCOC(=O)NC(Nc1ccc(C(=O)O)cc1)(C(F)(F)F)C(F)(F)F
inactive: [1] -5.75% | [2] -10.8% | [3] -38.5% | [4] 18.6% | [5] 4.65% | [6] 11.4%

COC(=O)c1ccc(NC(=O)c2cc(OC)c(OC)c(OC)c2)cc1
inactive: [1] -24.3% | [2] -24.1% | [3] -19.4% | [4] -5.05% | [5] -9% | [6] -24%

CCC(C)(O)CCc1ccccc1 (configuration not stated)
inactive: [1] -17.5% | [2] -42.6% | [3] -64.2% | [4] 2.55% | [5] -36.3% | [6] -5%

O/N=C(/C(=N\O)c1ccco1)c1ccco1
inactive: [1] -26.1% | [2] -46.5% | [3] -13.8% | [4] 2.45% | [5] -24.1% | [6] -8.3%

N#CC(NNC(=O)c1ccccc1O)c1cccc(O)c1 (configuration not stated)
inactive: [1] 10.8% | [2] -0.25% | [3] 10.6% | [4] -6.7% | [5] 25.7% | [6] -25%
